# From PubChem BioAssay (Tox21)
# Records with an inconclusive call do not appear. Values without a mark were called inactive. Active and inactive are the calls of the source. Calls follow the shape of the full dose curve.
# Target: Beta-2 adrenergic receptor (Homo sapiens) (UniProt P07550)
# Assay: Adrenergic beta2 receptor (ADRB2) small molecule antagonists, cell-based qHTS assay (AID 1963592); also: nearly all actives have a fitted effect of over 50% in size
# Settings: CHO-ADRB2 cells, isoproterenol-stimulated cAMP HTRF ratio, 0.5 h; series mostly up to 92.4 µM; activity change, negative = inhibition: at the top concentration
# Text: U.S. Tox21 Program National Center for Advancing Translational Sciences [NCATS] Division of Preclinical Innovation [DPI] U.S. Environmental Protection Agency [EPA] National Institutes of Environmental Health Sciences [NIEHS] National Toxicology Program [NTP] U.S. Food and Drug Administration [FDA] Tox21 Assay Overview: Beta adrenergic receptors (Beta-ARs) belong to the G-protein coupled receptor (GPCR) superfamily, includes three subtypes - beta1, beta2, and beta3. Beta1-AR is the predominant receptor subtype expressed in the heart, and beta2-AR is expressed in the kidney, lung, blood vessel and in the heart, and beta3 is found in the adipocytes. Beta1 and 2 ARs couple to Gs protein and elevate cyclic adenosine mono phosphate (cAMP), which activates protein kinase A and leads to the downstream signaling responsible for the physiological actions. Beta-AR agonists or antagonists are the most prescribed therapeutic agents for heart failure and asthma, and these were one of the first target receptors for the rational drug design. Tox21 10K compound library was screened using the cAMP-Gs dynamic assay (Cisbio Bioassays, Shelton, CT) to identify agonists/antagonists of the Gs-coupled human adrenergic, beta2 receptor (ADRB2) in the CHO-ADRB2 cell line (Codex BioSolutions, Inc. Gaithersburg, MD), which stably over-expresses ADRB2. The principle of cAMP-Gs dynamic assay is based on HTRF technology, which facilitates the fluorescence resonance energy transfer (FRET) between donor Europium cryptate and acceptor d2-labeled cAMP. The cAMP generated within cells competes with the red acceptor, d2-labled cAMP, for binding to the monoclonal anti-cAMP-cryptate (Europium donor). An increase in intracellular cAMP leads to the disruption of FRET signal, and the signal is inversely proportional to the cAMP concentration. Propranolol HCl (Sigma-Aldrich, St. Louis, MO) was used as a positive control in the screening.
# Tox21 Assay Protocol Summary: CHO-ADRB2 cells were dispensed at 1,000/well in 4uL assay medium into white/solid 1536-well plates (Greiner Bio-One North America Inc., Monroe, NC) using a Multidrop Combi dispenser (ThermoFisher Scientific, Waltham, MA). The assay plates were incubated at 37C and 5% CO2 for an overnight (18-20hr). Then positive control and test compounds dissolved in DMSO were transferred to the assay plates at 23nL using a Pintool station (Wako, San Diego, CA). Following the compound and positive control transfer, 1uL agonist-stimulation mix containing 1nM Isoproterenol HCl, 100uM IBMX and 25uM Ro-20-1724 was added to each well of the assay plates using BioRAPTR Flying Reagent Dispenser (FRD, Beckman Coulter, Brea, CA). The assay plates were incubated at room temperature for 0.5hr. Then 2.5ul each d2-labled cAMP and anti-cAMP-cryptate solutions were added separately to each well of the assay plates using an FRD and the assay plates were incubated at room temperature for 1hr. The fluorescence signal was measured at two different wavelengths (665nm and 615nm) using an Envision plate reader (Perkin Elmer, Shelton, CT). Data were expressed as the ratio of 665 nm/615 nm.
# % is scaled to controls: 0 for no effect and ±100 for the full control effect.
# Beta-2 adrenergic receptor (Homo sapiens), sequence (P07550 whole entry, looked up): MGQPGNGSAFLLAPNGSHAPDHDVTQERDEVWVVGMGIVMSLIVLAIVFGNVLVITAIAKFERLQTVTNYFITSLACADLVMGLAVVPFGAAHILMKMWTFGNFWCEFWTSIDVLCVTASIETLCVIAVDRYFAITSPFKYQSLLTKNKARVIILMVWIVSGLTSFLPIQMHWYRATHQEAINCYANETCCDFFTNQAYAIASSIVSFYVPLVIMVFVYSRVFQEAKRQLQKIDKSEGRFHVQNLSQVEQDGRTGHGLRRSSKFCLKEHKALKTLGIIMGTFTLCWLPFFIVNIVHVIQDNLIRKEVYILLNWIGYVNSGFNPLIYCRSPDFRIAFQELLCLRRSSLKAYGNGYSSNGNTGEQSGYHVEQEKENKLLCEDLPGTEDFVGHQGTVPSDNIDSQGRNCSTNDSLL
Structure (SMILES),"activity change, negative = inhibition",Potency
CCCC(C)C(O)CC (stereo not given),-4.61%,
COc1cc(C(=S)N2CCOCC2)ccc1O,6.55% [at 42.5 µM],
CN1CCOCC1,,inactive
CO[Si](CCCOCC1CO1)(OC)OC (stereo not given),,inactive
O=C(Cl)c1ccc(C(=O)Cl)cc1,,inactive
O=C(O)Cc1ccc(CCNS(=O)(=O)c2ccc(Cl)cc2)cc1,6.16% [at 42.5 µM],
O=C(O)C(=O)Nc1cccc(-c2nn[nH]n2)c1,-7.04% [at 42.5 µM],
O=C(O)c1ccc(OCCN2CCCCC2)cc1,0.873% [at 42.5 µM],
COC(=O)Nc1nc2ccc(S(=O)c3ccccc3)cc2[nH]1 (stereo not given),,inactive
CCN1CCC[C@H]1CNC(=O)c1c(O)c(Cl)cc(Cl)c1OC,-16.9% [at 42.5 µM],
Cc1ccc(C(C)(C)C)cc1,,inactive
CCO[Si](C)(C)OCC,2.88%,
Cc1ccc(C=O)cc1,-11.4% [at 42.5 µM],
Cc1cc(N)n(-c2ccccc2)n1,2.36%,
CCCCCC1CCCC(=O)O1 (stereo not given),-7.46%,
CCC(C)C1CCCCC1=O (stereo not given),-7.39%,
ClCCCl,0.893%,
CCC(CO)CO,5.27%,
CCN[C@H]1CN(CCCOC)S(=O)(=O)c2sc(S(N)(=O)=O)cc21,0.213% [at 42.5 µM],
c1ccc(CSCc2ccccc2)cc1,3.68%,

Structure (SMILES),"activity change, negative = inhibition",Potency
CC(C)COC(=O)c1ccccc1O,-8.47%,
C=C(C)C(=O)OCCOP(=O)(O)O,6.24%,
O=C(O)c1cc(=O)c2ccccc2o1,2.11% [at 42.5 µM],
CC(C#N)(CCC(=O)O)N=NC(C)(C#N)CCC(=O)O (stereo not given),1.83%,
CC(C)(C)NC(=O)[C@@H]1CN(Cc2cccnc2)CCN1C[C@@H](O)C[C@@H](Cc1ccccc1)C(=O)N[C@H]1c2ccccc2C[C@H]1O,,inactive
O=C(O)Cc1cccc(-c2cc(CCCCCCc3ccc(O[C@H]4O[C@H](CO)[C@@H](O)[C@H](O)[C@@H]4O)c(-c4cccc(CC(=O)O)c4)c3)ccc2O[C@H]2O[C@H](CO)[C@@H](O)[C@H](O)[C@@H]2O)c1,2.66% [at 0.349 µM],
OC[C@H]1O[C@@](CO)(O[C@H]2O[C@H](CO)[C@@H](O)[C@H](O)[C@H]2O)[C@@H](O)[C@@H]1O,,inactive
NS(=O)(=O)c1cc2c(cc1Cl)NC(CC1CCCC1)NS2(=O)=O (stereo not given),6.45% [at 42.5 µM],
N[C@@H](CSSC[C@H](N)C(=O)O)C(=O)O,8.85% [at 0.349 µM],
COCCOCCOCCOCCO,-0.0334%,
CC1CC(O)CC(C)(C)C1 (stereo not given),3.46%,
CN(Cc1cnc2nc(N)nc(N)c2n1)c1ccc(C(=O)N[C@@H](CCC(=O)O)C(=O)O)cc1,,inactive
O=S(=O)(O)c1ccccc1,,inactive
C#CC(C)(O)CC(C)C (stereo not given),7.06%,
COc1c2ccoc2cc2oc(=O)ccc12,,inactive
C=COCCOCCOCCOC=C,-1.99%,
CCCCc1ccc2cccc(S(=O)(=O)O)c2c1,-4.02%,
CCCCCCOC(=O)C(C)CC (stereo not given),1.36%,
C1=Cc2ccccc2C1,0.837%,
CCCCC(CC)COCCO (stereo not given),-2.42%,
